High-throughput results from PubChem BioAssay.
DENV2 CPE = DENV2-induced cell death inhibition; hit rate 1.7% among 350,000; CPE inhibition, % at 9.99 µM; AID 651640; DENV2-infected cells, cytopathic effect rescue, plate reader; in the data active = CPE inhibition above about 20%, passing the limit was not always enough; inconclusive = no clear call, values can overlap the other calls; tested in BHK-21 cells
N-glyco inh = blocks N-linked glycosylation in D54 reporter cells | reporter increase, % at 12.5 µM | D54 ERlucT glycosylation luciferase reporter, 24 h; percent of 100 nM tunicamycin response | AID 588692 | hit rate 0.23% among 360,000;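 active = mean luciferase reporter signal, scaled so untreated is 0 and the glycosylation-blocking control 100, at or above a set limit in every replicate; inconclusive = mean reaches the limit but not every replicate does; inactive = mean below the limit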;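 also: luciferase carries N-glycosylation sites so blocking glycosylation raises the light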
PglD DTNB = PglD (C. jejuni) enzyme inhibition | purified PglD enzyme, DTNB colorimetric CoA detection | inhibition, % at 12.5 µM | hit rate 0.098% among 360,000; in the data active = inhibition above about 16%, passing the limit was not always enough; inconclusive = no clear call, values can overlap the other calls
Rtt109 Vps75 = inhibitors of Candida albicans Rtt109/Vps75 histone acetyltransferase | Q5AAJ8 | purified Rtt109/Vps75, ThioGlo CoA-SH fluorescence, 4 h | inhibition, % at 34.9 µM | hit rate 0.16% among 330,000;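 active = inhibition of at least 50% in every replicate; inconclusive = best replicate reaches 50% inhibition but some replicates fall short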
Target sequence (Q5AAJ8 whole entry, looked up): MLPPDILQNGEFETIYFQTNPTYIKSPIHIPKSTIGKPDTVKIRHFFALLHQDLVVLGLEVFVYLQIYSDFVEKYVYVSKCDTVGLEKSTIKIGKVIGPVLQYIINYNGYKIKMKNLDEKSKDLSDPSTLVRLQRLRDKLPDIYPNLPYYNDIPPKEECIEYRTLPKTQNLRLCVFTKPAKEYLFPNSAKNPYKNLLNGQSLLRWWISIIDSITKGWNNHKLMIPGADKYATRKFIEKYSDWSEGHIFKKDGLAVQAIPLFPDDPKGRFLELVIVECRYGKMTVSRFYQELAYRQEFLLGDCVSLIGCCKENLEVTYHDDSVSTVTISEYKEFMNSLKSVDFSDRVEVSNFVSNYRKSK
Hits are given with their value; i = inactive; ? = inconclusive; nt = not tested or not shown; + = active, no number. This excerpt belongs to a sample that is enriched for hits.

SMILES	DENV2 CPE	N-glyco inh	PglD DTNB	Rtt109 Vps75
O=C(c1ccccc1)N1CC2(C1)[C@@H](c1ccccc1)[C@H](CO)N2C(=O)CC1CC1	i	nt	nt	nt
Cc1cccc(NC(=O)CN2CCN(C(=O)c3cc(C4CC4)nn3-c3ccccc3)CC2)c1C	62	i	i	nt
C[C@H](CO)N1C[C@H](C)[C@@H](CN(C)C(=O)Nc2cccc3ccccc23)Oc2ccc(N(C)C)cc2C1=O	34.3	nt	i	nt
COc1ccc(NC(=O)N(C)C[C@@H]2Oc3ccc(NS(C)(=O)=O)cc3CC(=O)N([C@H](C)CO)C[C@@H]2C)cc1	33.8	nt	i	nt
CC1CN(C2=CC(=O)CCC2)CC(C)O1 (centres undefined)	21	i	nt	i
O=C(Cc1ccccn1)N1CC[C@@H]2[C@H]1c1cc(-c3cccc(F)c3)ccc1N[C@@H]2CO	i	nt	i	nt
CCC(=O)N1CC2(CCN(Cc3ccccc3Cl)CC2)c2c([nH]c3cc(OC)ccc23)[C@@H]1CO	24	nt	nt	nt
CC(C)NC(=O)N(C)C[C@H]1Oc2ccc(NC(=O)NC3CCCCC3)cc2C(=O)N([C@H](C)CO)C[C@H]1C	i	nt	i	nt
COCC(=O)Nc1ccc2c(c1)C(=O)N(C)C[C@@H](OC)[C@H](C)CN(C(=O)c1ccccn1)[C@H](C)CO2	i	nt	i	nt
CO[C@@H]1CN(C)C(=O)c2ccc(NS(C)(=O)=O)cc2OC[C@H](C)N(Cc2cccnc2)C[C@@H]1C	26	nt	i	nt
COc1ccc(NC(=O)N(C)[C@H]2C[C@H]3c4[nH]c5ccccc5c4CCN3C(=O)[C@H]2CO)cc1	i	i	i	nt
CN(C)CCCNC(=O)[C@H]1[C@H](CO)[C@H]2Cn3c(ccc(-c4ccccc4)c3=O)[C@@H]1N2C	47	nt	i	nt
O=C(C1CCOCC1)N1CC2(C1)[C@H](c1ccccc1)[C@@H](CO)N2Cc1ccc(Cl)cc1	29	nt	nt	nt
CC(=O)N1[C@@H](CO)[C@H](c2ccccc2)[C@@H]1CN(CC(C)C)C(=O)c1ccccn1	27	nt	i	nt
O=C(C[C@@H]1CC[C@@H]2[C@H](COC[C@@H](O)CN2Cc2cccc(C(F)(F)F)c2)O1)NCCc1ccccc1	i	nt	i	nt
CCCN1C[C@H](C)[C@@H](OC)CN(C)C(=O)c2ccc(NC(=O)c3ccccc3)cc2OC[C@@H]1C	23	nt	nt	nt
C[C@@H]1CCCCO[C@H](CN(C)Cc2ccc(Cl)c(Cl)c2)[C@H](C)CN([C@@H](C)CO)C(=O)c2cc(NC(=O)c3ccccc3)ccc2O1	82.1	nt	i	nt
O=C(CN1CCOCC1)N1CCCCN2[C@H](CO)[C@H](c3ccc(C#Cc4ccccc4)cc3)[C@H]2C1	i	nt	i	nt
Cc1ccc(S(=O)(=O)Nc2ccc3c(c2)C(=O)N([C@H](C)CO)C[C@@H](C)[C@H](CN(C)S(=O)(=O)c2ccc(Cl)cc2)O3)cc1	43	nt	nt	nt
Cc1occc1C(=O)N1CCCC(N2CCN(c3ccccc3F)CC2)C1 (centres undefined)	26	i	i	i
COc1ccc(C2CC(=O)C(C=NCCO)=C(O)C2)cc1 (centres undefined)	i	i	i	54
O=C(C[C@@H]1CC[C@@H]2[C@H](COC[C@@H](O)CN2S(=O)(=O)c2cccc(F)c2)O1)Nc1ccccc1	i	nt	i	nt
CCCNC(=O)N(C)C[C@H]1Oc2ncc(-c3ccc(F)cc3)cc2C(=O)N([C@H](C)CO)C[C@@H]1C	i	nt	i	nt
O=S(=O)(Nc1ccc(O)c(Sc2nc3ccccc3s2)c1)c1ccc(F)cc1	nt	i	nt	i
COc1ccc(NC(=O)N(C)C[C@H]2Oc3ncc(-c4ccc(C#N)cc4)cc3C(=O)N([C@H](C)CO)C[C@H]2C)cc1	i	nt	i	nt
SMILES	DENV2 CPE	N-glyco inh	PglD DTNB	Rtt109 Vps75
C[C@@H]1CN([C@H](C)CO)S(=O)(=O)c2ccc(C3=CCCCC3)cc2O[C@@H]1CN(C)C(=O)c1ccccc1	i	nt	i	nt
CSCc1cc(N2CCCC2)nc(-c2ccccc2)n1	i	i	nt	i
CCCNC(=O)N1CCC2(CC1)CN(Cc1ccccn1)[C@@H](CO)c1c2c2ccc(OC)cc2n1C	71	nt	nt	nt
O=C(C[C@@H]1CC[C@@H](NC(=O)CN2CCOCC2)[C@@H](CO)O1)NC1CCC1	i	nt	i	nt
COc1ccc(-c2cc(C)no2)cc1S(=O)(=O)Nc1ccccc1	i	45	i	i
COc1ccc(S(=O)(=O)Nc2cccc3c2O[C@H](CN(C)S(C)(=O)=O)[C@H](C)CN([C@H](C)CO)C3=O)cc1	i	nt	i	nt
C[C@@H]1CCCCO[C@H](CN(C)C(=O)Nc2ccc(C(F)(F)F)cc2)[C@H](C)CN([C@@H](C)CO)C(=O)c2cc(NS(=O)(=O)c3ccc(F)cc3)ccc2O1	98.0	nt	i	nt
COc1ccccc1-c1cc(NC=O)c2ncc(-c3cccc(C(=O)N(C)C)c3)n2c1	i	41	i	nt
O=C(CC1CC1)N1CC2(C1)[C@@H](c1ccccc1)[C@@H](CO)N2C(=O)c1cnccn1	32	nt	nt	nt
CN1CCC2CC1c1cc(-c3ccc(C(F)(F)F)cc3)ccc12 (centres undefined)	21.3	i	i	i
